# Reference: PubChem BioAssay (EPA / NIEHS)
# Active and inactive are the calls of the source. Rule for the calls: active = hit-call score of the fitted dose curve at least 0.9, where 1 is the maximum; inactive = score below 0.9.
# Key:
# [1] = ATG_CRE_CIS: Attagene CIS-FACTORIAL HepG2 Assay for human cAMP Responsive Element (CRE) binding protein 3 (AID 2282926); details: HepG2 CRE cis-reporter, Attagene multiplexed mRNA; actives raise or lower the signal
# Procedure, shortened: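 Capillary electrophoresis of 6-FAM-labelled, HpaI-digested PCR products quantified reporter transcripts. These came from HepG2 transiently transfected with cis-element reporters and exposed to test chemicals for 24 hours, with DMSO defining baseline activity.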
# [2] = molecular target: CCAAT/enhancer-binding protein beta (Homo sapiens) (UniProt P17676); assay: ATG_C_EBP_CIS: Attagene CIS-FACTORIAL HepG2 Assay for human CCAAT/Enhancer Binding Protein (C/EBP) beta (AID 2282927); details: HepG2 Attagene cis-factorial transcription factor reporter; actives raise or lower the signal
# Procedure, shortened: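 Following a 24 h incubation with test chemical, transfected HepG2 cells yielded RNA whose reporter transcripts were quantified by RT-PCR and fluorescent capillary electrophoresis, with DMSO serving as baseline for bidirectional fitting.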
# [3] = ATG_CMV_CIS: Attagene CIS-FACTORIAL HepG2 Assay for human CMV (Internal Marker) (AID 2282928); details: HepG2 CMV promoter reporter, transcription factor profiling; actives raise or lower the signal;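 note: endpoint acts as a background internal control marker rather than a target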
# Procedure, shortened: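 Fluorescence intensity of RT-PCR-derived reporter fragments, resolved by capillary electrophoresis, gives the signal. HepG2 liver cells bearing transfected cis-element reporters were treated 24 h; activity in either direction was fit relative to DMSO-treated controls.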
# [4] = ATG_DR4_LXR_CIS: Attagene CIS-FACTORIAL HepG2 Assay for human Liver X Receptor (LXR), DR4 submotif (AID 2282929); details: HepG2 Attagene DR4 cis-reporter, mRNA transcription; actives raise or lower the signal
# Procedure, shortened: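 DR4 cis-reporter in HepG2, 24 h exposure. Detection: RT-PCR, 6-FAM labelling, CE fragment analysis. Endpoint fitted bidirectionally, DMSO = baseline.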
# [5] = molecular target: Aryl hydrocarbon receptor (Homo sapiens) (UniProt P35869); assay: ATG_Ahr_CIS: Attagene CIS-FACTORIAL HepG2 Assay for human Aryl Hydrocarbon Receptor (Ahr) (AID 2282930); details: HepG2 AhR cis-factorial reporter transcription; actives raise or lower the signal
# Procedure, shortened: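 Values derive from bidirectional fitting against DMSO negative control. Underlying signal: cis-element reporter mRNA in transiently transfected HepG2, harvested 24 h post-dose and measured by RT-PCR plus capillary electrophoresis.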
# [6] = ATG_AP_1_CIS: Attagene CIS-FACTORIAL HepG2 Assay for human Activator Protein 1 (AP-1) (AID 2282931); details: HepG2 Attagene cis-factorial AP-1 reporter mRNA; actives raise or lower the signal
# Procedure, shortened: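 Cis-regulated reporter units transiently expressed in HepG2 report endogenous transcription-factor activity. Signal: reporter mRNA at 24 h, via RT-PCR and fluorescent capillary electrophoresis. Endpoint derived by bidirectional fitting, DMSO as negative control.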
# [7] = ATG_AP_2_CIS: Attagene CIS-FACTORIAL HepG2 Assay for human Activator Protein 2 (AP-2) (AID 2282932); details: HepG2 AP-2 cis-reporter, Attagene transcription factor profiling; actives raise or lower the signal
# Procedure, shortened: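 Cells (HepG2) transfected with promoter-driven reporter constructs, treated 24 h. Total RNA reverse-transcribed, reporter cDNA PCR-amplified, FAM-labelled by primer extension, digested, resolved by capillary electrophoresis. Activity fitted both directions versus DMSO.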
# [8] = ATG_BRE_CIS: Attagene CIS-FACTORIAL HepG2 Assay for human Bone Morphogenetic Protein (BMP) Response Element (BRE) (AID 2282933); details: HepG2 BMP response element reporter, Attagene transcription factor profiling; actives raise or lower the signal
# Procedure, shortened: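 Read-out: reporter mRNA induction quantified by RT-PCR and capillary electrophoresis after 24 h chemical exposure of transfected HepG2 cells. Endogenous factor activity on the BMP response element; gain or loss fitted against DMSO baseline.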
# [9] = molecular target: Retinoic acid receptor alpha (Homo sapiens) (UniProt P10276); assay: ATG_DR5_RAR_CIS: Attagene CIS-FACTORIAL HepG2 Assay for human Retinoic Acid Receptor Alpha (RARE), DR5 submotif (AID 2282934); details: HepG2 Attagene cis-factorial RARE DR5 reporter, mRNA; actives raise or lower the signal;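 for AC50: reporter responds to endogenous RAR alpha beta and gamma in HepG2 not RARA alone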
# Procedure, shortened: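 Endpoint fitted in both directions relative to DMSO as negative control. It reflects DR5 cis-element reporter mRNA induction in transiently transfected HepG2 cells, measured 24 h after dosing through RT-PCR and fluorescent capillary electrophoresis.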
# [10] = molecular target: Transcription factor E2F1 (Homo sapiens) (UniProt Q01094); assay: ATG_E2F_CIS: Attagene CIS-FACTORIAL HepG2 Assay for human E2F Transcription Factor 1 (AID 2282935); details: HepG2 Attagene cis-reporter, E2F reporter RNA transcripts; actives raise or lower the signal
# Procedure, shortened: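 First, HepG2 cells were transfected with reporter transcription units. Next, they were dosed for 24 h. Then RNA was isolated, converted to cDNA, PCR-amplified, FAM-labeled, HpaI-digested and analyzed by capillary electrophoresis.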
# Retinoic acid receptor alpha (Homo sapiens), sequence (P10276 whole entry, looked up): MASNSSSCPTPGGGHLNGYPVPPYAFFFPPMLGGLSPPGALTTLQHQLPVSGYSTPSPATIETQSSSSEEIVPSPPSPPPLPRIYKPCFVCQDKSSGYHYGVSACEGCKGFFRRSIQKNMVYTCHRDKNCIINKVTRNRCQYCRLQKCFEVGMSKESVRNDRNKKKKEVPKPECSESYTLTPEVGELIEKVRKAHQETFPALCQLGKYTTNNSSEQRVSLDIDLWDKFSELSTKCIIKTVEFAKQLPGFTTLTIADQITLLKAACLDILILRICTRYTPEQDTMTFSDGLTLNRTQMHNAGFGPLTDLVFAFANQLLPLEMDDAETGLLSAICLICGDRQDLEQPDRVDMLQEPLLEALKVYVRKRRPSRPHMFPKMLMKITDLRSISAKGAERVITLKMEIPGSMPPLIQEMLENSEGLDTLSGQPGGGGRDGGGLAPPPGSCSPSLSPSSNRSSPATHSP
# Transcription factor E2F1 (Homo sapiens), sequence (Q01094 whole entry, looked up): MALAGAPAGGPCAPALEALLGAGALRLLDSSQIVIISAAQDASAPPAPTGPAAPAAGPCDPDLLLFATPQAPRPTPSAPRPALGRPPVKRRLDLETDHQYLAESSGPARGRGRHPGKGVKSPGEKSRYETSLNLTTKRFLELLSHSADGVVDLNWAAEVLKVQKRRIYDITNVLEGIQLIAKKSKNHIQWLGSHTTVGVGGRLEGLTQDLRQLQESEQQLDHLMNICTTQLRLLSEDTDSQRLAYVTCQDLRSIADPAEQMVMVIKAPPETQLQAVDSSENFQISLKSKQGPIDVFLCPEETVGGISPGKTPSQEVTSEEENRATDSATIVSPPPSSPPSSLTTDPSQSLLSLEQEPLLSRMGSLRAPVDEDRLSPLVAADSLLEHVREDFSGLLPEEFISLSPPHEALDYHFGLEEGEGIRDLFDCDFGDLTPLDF
# CCAAT/enhancer-binding protein beta (Homo sapiens), sequence (P17676 whole entry, looked up): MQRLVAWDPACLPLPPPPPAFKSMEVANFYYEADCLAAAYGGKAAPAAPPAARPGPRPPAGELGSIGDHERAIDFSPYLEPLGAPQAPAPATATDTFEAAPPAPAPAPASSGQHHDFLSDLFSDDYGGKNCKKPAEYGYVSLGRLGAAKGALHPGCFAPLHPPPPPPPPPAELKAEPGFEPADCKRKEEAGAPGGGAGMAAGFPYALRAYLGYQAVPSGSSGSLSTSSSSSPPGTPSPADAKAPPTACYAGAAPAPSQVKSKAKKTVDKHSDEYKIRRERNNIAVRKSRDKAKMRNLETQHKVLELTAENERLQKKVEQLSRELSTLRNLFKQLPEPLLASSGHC
# Aryl hydrocarbon receptor (Homo sapiens), sequence (P35869 whole entry, looked up): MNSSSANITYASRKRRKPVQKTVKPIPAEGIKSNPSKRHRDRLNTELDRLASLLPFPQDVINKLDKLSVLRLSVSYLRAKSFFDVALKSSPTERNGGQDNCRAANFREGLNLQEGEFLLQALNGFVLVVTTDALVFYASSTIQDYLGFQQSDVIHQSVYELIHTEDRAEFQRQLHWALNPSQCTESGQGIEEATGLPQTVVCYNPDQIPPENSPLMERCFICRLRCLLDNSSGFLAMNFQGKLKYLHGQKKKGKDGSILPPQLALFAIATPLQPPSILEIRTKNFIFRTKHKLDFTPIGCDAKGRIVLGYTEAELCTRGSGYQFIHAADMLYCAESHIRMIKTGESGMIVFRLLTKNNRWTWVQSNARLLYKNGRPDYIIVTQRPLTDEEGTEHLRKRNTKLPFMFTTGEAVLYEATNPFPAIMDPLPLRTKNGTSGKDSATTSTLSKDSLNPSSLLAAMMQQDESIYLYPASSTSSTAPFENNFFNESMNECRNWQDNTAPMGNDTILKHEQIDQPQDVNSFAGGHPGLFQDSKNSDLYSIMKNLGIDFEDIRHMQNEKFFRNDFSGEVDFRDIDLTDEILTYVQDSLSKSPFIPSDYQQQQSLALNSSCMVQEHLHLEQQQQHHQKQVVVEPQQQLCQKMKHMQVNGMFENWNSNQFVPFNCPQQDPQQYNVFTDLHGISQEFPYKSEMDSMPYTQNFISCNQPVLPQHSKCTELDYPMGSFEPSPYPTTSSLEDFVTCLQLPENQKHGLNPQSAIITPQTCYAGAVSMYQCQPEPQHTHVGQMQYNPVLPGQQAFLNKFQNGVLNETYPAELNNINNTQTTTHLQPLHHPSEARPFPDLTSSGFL
compound,measurement,setting,value
CC(=O)Nc1nnc(S(N)(=O)=O)s1,outcome,[1],inactive
same,outcome,[2],inactive
same,outcome,[3],inactive
same,outcome,[4],inactive
same,outcome,[5],inactive
same,outcome,[6],inactive
same,outcome,[7],inactive
same,outcome,[8],inactive
same,outcome,[9],inactive
CC1(C)S[C@@H]2[C@H](NC(=O)COc3ccccc3)C(=O)N2[C@H]1C(=O)O,outcome,[1],inactive
same,outcome,[2],inactive
same,outcome,[3],inactive
same,outcome,[4],inactive
same,outcome,[5],inactive
same,outcome,[6],inactive
same,outcome,[7],inactive
same,outcome,[8],inactive
same,outcome,[9],inactive
O=S(=O)(Oc1ccc(Cl)cc1Cl)c1ccccc1,outcome,[1],inactive
same,outcome,[2],inactive
same,AC50,[3],46.7 µM (active)
same,AC50,[4],48.8 µM (active)
same,outcome,[5],inactive
same,outcome,[6],inactive
same,outcome,[7],inactive
same,AC50,[8],61.4 µM (active)
same,outcome,[9],inactive
C=CC(=O)OCC(Br)CBr (configuration not stated),outcome,[1],inactive
same,AC50,[2],180 µM (active)
same,AC50,[3],100 µM (active)
same,AC50,[4],53.4 µM (active)
same,outcome,[5],inactive
same,outcome,[6],inactive
same,outcome,[7],inactive
same,outcome,[8],inactive
same,outcome,[9],inactive
same,outcome,[10],inactive
C=CC=CC=CCCCCC,outcome,[1],inactive
same,outcome,[2],inactive
same,outcome,[3],inactive
same,outcome,[4],inactive
same,outcome,[5],inactive
same,outcome,[6],inactive
same,outcome,[7],inactive
same,outcome,[8],inactive
Cc1ccc(N)c([N+](=O)[O-])c1,outcome,[1],inactive
same,outcome,[2],inactive
same,outcome,[3],inactive
same,outcome,[4],inactive
same,outcome,[5],inactive
same,outcome,[6],inactive
same,outcome,[7],inactive
same,outcome,[8],inactive
same,outcome,[9],inactive
C=CC(=O)NC(C)(C)CS(=O)(=O)O,outcome,[1],inactive
same,outcome,[2],inactive
same,outcome,[3],inactive
same,outcome,[4],inactive
same,outcome,[5],inactive
same,outcome,[6],inactive
same,outcome,[7],inactive
same,AC50,[8],15.8 µM (active)
same,outcome,[9],inactive
O=C(c1ccccc1)c1ccc(O)c(O)c1O,outcome,[1],inactive
same,outcome,[2],inactive
same,outcome,[3],inactive
same,outcome,[4],inactive
same,AC50,[5],84.4 µM (active)
same,outcome,[6],inactive
same,outcome,[7],inactive
same,outcome,[8],inactive
COC(=O)c1ccc2cc(C(=O)OC)ccc2c1,outcome,[1],inactive
same,outcome,[2],inactive
same,outcome,[3],inactive
same,outcome,[4],inactive
same,outcome,[5],inactive
same,outcome,[6],inactive
same,outcome,[7],inactive
same,outcome,[8],inactive
same,outcome,[9],inactive
COc1c2ccoc2cc2oc(=O)ccc12,outcome,[1],inactive
same,outcome,[2],inactive
same,outcome,[3],inactive
same,outcome,[4],inactive
same,outcome,[5],inactive
same,outcome,[6],inactive
same,outcome,[7],inactive
same,outcome,[8],inactive
same,outcome,[9],inactive
same,outcome,[10],inactive
CCO[Si](CCCN=C=O)(OCC)OCC,outcome,[1],inactive
same,outcome,[2],inactive
same,outcome,[3],inactive
same,outcome,[4],inactive
same,outcome,[5],inactive
same,outcome,[6],inactive
same,outcome,[7],inactive
same,outcome,[8],inactive
same,outcome,[9],inactive
O=C(O)CCCCCCCCCC(=O)O,outcome,[1],inactive
same,outcome,[2],inactive
same,outcome,[3],inactive
same,outcome,[4],inactive
same,outcome,[5],inactive
same,outcome,[6],inactive
same,outcome,[7],inactive
same,outcome,[8],inactive
same,outcome,[9],inactive
S=C(NC1CCCCC1)NC1CCCCC1,outcome,[1],inactive
same,outcome,[2],inactive
same,outcome,[3],inactive
same,outcome,[4],inactive
same,outcome,[5],inactive
same,outcome,[6],inactive
same,outcome,[7],inactive
same,outcome,[8],inactive
same,outcome,[9],inactive
same,outcome,[10],inactive
CCCCC(CC)COCC1CO1 (configuration not stated),outcome,[1],inactive
same,outcome,[2],inactive
same,outcome,[3],inactive
same,outcome,[4],inactive
same,outcome,[5],inactive
same,outcome,[6],inactive
same,outcome,[7],inactive
same,outcome,[8],inactive
same,outcome,[9],inactive
CCO[Si](C)(OCC)OCC,outcome,[1],inactive
same,outcome,[2],inactive
same,outcome,[3],inactive
same,outcome,[4],inactive
same,outcome,[5],inactive
same,outcome,[6],inactive
same,outcome,[7],inactive
same,outcome,[8],inactive
same,outcome,[9],inactive
same,outcome,[10],inactive
CCCCCCCCO[C@@H]1O[C@H](CO)[C@@H](O)[C@H](O)[C@H]1O,outcome,[1],inactive
same,outcome,[2],inactive
same,outcome,[3],inactive
same,outcome,[4],inactive
same,outcome,[5],inactive
same,outcome,[6],inactive
same,outcome,[7],inactive
same,outcome,[8],inactive
same,outcome,[9],inactive
same,outcome,[10],inactive
Oc1ccc(Cl)cc1Cc1cc(Cl)ccc1O,AC50,[1],3.51 µM (active)
same,outcome,[2],inactive
same,outcome,[3],inactive
same,AC50,[4],7.95 µM (active)
same,outcome,[5],inactive
same,AC50,[6],17.6 µM (active)
same,AC50,[7],15.4 µM (active)
same,AC50,[8],3.46 µM (active)
same,AC50,[9],3.08 µM (active)
same,outcome,[10],inactive
CC(C)(Oc1ccc(C2CC2(Cl)Cl)cc1)C(=O)O (configuration not stated),outcome,[1],inactive
same,outcome,[2],inactive
same,outcome,[3],inactive
same,outcome,[4],inactive
same,outcome,[5],inactive
same,outcome,[6],inactive
same,outcome,[7],inactive
same,outcome,[8],inactive
same,outcome,[9],inactive
same,outcome,[10],inactive
CNC(=S)NN,outcome,[1],inactive
same,outcome,[2],inactive
same,outcome,[3],inactive
same,outcome,[4],inactive
same,outcome,[5],inactive
same,outcome,[6],inactive
same,outcome,[7],inactive
same,outcome,[8],inactive
same,outcome,[9],inactive
same,outcome,[10],inactive
O=S(=O)(O)c1ccccc1C=Cc1ccc(-c2ccc(C=Cc3ccccc3S(=O)(=O)O)cc2)cc1,outcome,[1],inactive
same,outcome,[2],inactive
same,outcome,[3],inactive
same,outcome,[4],inactive
same,outcome,[5],inactive
same,outcome,[6],inactive
same,outcome,[7],inactive
same,AC50,[8],39.6 µM (active)
same,outcome,[9],inactive
same,outcome,[10],inactive
Clc1nc2ccccc2s1,outcome,[1],inactive
same,outcome,[2],inactive
same,outcome,[3],inactive
same,outcome,[4],inactive
same,outcome,[5],inactive
same,outcome,[6],inactive
same,outcome,[7],inactive
same,outcome,[8],inactive
same,outcome,[9],inactive
same,outcome,[10],inactive
COCC(C)N (configuration not stated),outcome,[1],inactive
same,outcome,[2],inactive
same,outcome,[3],inactive
same,outcome,[4],inactive
same,outcome,[5],inactive
same,outcome,[6],inactive
same,outcome,[7],inactive
same,outcome,[8],inactive
same,outcome,[9],inactive
same,outcome,[10],inactive
Nc1nc2ccccc2[nH]1,outcome,[1],inactive
same,outcome,[2],inactive
same,outcome,[3],inactive
same,outcome,[4],inactive
same,AC50,[5],28.6 µM (active)
same,outcome,[6],inactive
same,outcome,[7],inactive
same,outcome,[8],inactive
same,outcome,[9],inactive
same,outcome,[10],inactive
CC1OC1C1CCC2(C)OC2C1 (configuration not stated),outcome,[1],inactive
same,outcome,[2],inactive
same,outcome,[3],inactive
same,outcome,[4],inactive
same,outcome,[5],inactive
same,outcome,[6],inactive
same,outcome,[7],inactive
same,outcome,[8],inactive
same,outcome,[9],inactive
same,outcome,[10],inactive
O=C1c2cccc(O)c2C(=O)c2c(O)cc(CO)cc21,outcome,[1],inactive
same,outcome,[2],inactive
same,AC50,[3],11.3 µM (active)
same,outcome,[4],inactive
same,outcome,[5],inactive
same,AC50,[6],32.5 µM (active)
same,outcome,[7],inactive
same,outcome,[8],inactive
same,outcome,[9],inactive
same,outcome,[10],inactive
